Among all 9,900 compounds or so, about 90 (0.9%) were called active. Another 2% or so got no clear call; they are omitted.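 Rule for the calls: active = mean normalized replicate activity at least 50 and at least half of replicates each reaching 50; inconclusive = only one of the two criteria met; inactive = neither criterion met.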 Shown is part of a subset that was picked to be rich in actives.
Assay: reduction of CTGF mRNA in DLD1 cells – DLD1 colon cancer cells, RT-qPCR, single point, primary screen (AID 743449);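 note: 0% = neutral control wells and 100% = dasatinib control wells; higher means stronger suppression of CTGF expression like dasatinib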
Conditions: 24 h, at 12.5 µM, stronger effect = higher value

SMILES | inhibition
CCNC(=O)c1cc2c(c(-c3cccc(-c4cncnc4)c3)n1)[C@H](CCO)N(C(C)=O)C2 | -8.43% (inactive)
OC[C@@H]1[C@@H](c2ccc(-c3cccnc3)cc2)[C@H]2CN(Cc3ccccn3)CCCCN12 | -1.92% (inactive)
C[C@@H]1CC=CC[C@H](c2ccc(F)cc2)NC(=O)[C@@H](Cc2ccccc2)N(C)C(=O)c2ccccc2O1 (mixture of isomers) | 60.2% (active)
C[C@@H]1CN([C@H](C)CO)C(=O)c2ccccc2-c2ccccc2CO[C@@H]1CN(C)Cc1ccc(Oc2ccccc2)cc1 | 83.9% (active)
C/C=C/c1cccc(-c2nc(C(=O)N3CCCCC3)cc3c2[C@H](CCO)N(C(=O)NC(C)C)C3)c1 | 1.73% (inactive)
C/C=C/c1ccc([C@@H]2[C@@H](CO)N(CC3CCCC3)C23CN(S(=O)(=O)CC)C3)cc1 | -26.7% (inactive)
CCC(=O)N1C[C@@H](C)[C@@H](OC)CN(C)C(=O)c2cc(NC(=O)Nc3ccc(Cl)cc3)ccc2OC[C@@H]1C | 15% (inactive)
CC(C)(C)[S@](=O)N1Cc2cc(C(=O)NCc3ccccn3)nc(-c3cccc(-c4ccccc4F)c3)c2[C@@H]1CCO | 53% (active)
COc1ccc2c3c([nH]c2c1)[C@H](CO)NCC31CN(C(=O)Nc2c(C)noc2C)C1 | -10.8% (inactive)
O=C(CN1CCOCC1)N1CC[C@@H]2[C@H](CO)Nc3ccc(-c4ccccc4F)cc3[C@@H]21 | -17.8% (inactive)
C[C@@H]1CN([C@H](C)CO)C(=O)c2ccccc2-c2ccccc2CO[C@@H]1CN(C)Cc1ccc2c(c1)OCCN2C | 68.3% (active)
CCS(=O)(=O)Nc1ccc2c(c1)C(=O)N(C)[C@H]1CC[C@H](CC(=O)NCc3ccc(OC)cc3)O[C@@H]1CO2 | -27.1% (inactive)
COc1ccccc1-c1cccc(-c2nc(C(=O)NCc3ccncc3)cc3c2[C@@H](CCO)N([S@](=O)C(C)(C)C)C3)c1 | 20% (inactive)
CCNC(=O)c1cc2c(c(-c3cccc(-c4ccccc4F)c3)n1)[C@@H](CCO)N(C(=O)CC1CC1)C2 | 59.3% (active)
C[C@@H](NC(=O)C[C@H]1C=C[C@H](NS(=O)(=O)c2cccc(F)c2)[C@H](CO)O1)c1ccccc1 | -23.7% (inactive)
O=C(Nc1ccc(F)cc1)N1CC(=O)N2[C@H](C1)[C@@H](c1ccc(-c3cccc(F)c3)cc1)[C@@H]2CO | -72.3% (inactive)
C[C@@H]1CN([C@@H](C)CO)C(=O)c2cccc(NC(=O)c3nc4ccccc4s3)c2O[C@H]1CN(C)C(=O)Nc1ccc2c(c1)OCO2 | 52.6% (active)
COc1ccc(CN(C)C[C@H]2Oc3ccc(NC(=O)Nc4ccc5c(c4)OCO5)cc3CC(=O)N([C@@H](C)CO)C[C@H]2C)cc1 | 57.9% (active)
C[C@H](CO)N1C[C@H](C)[C@H](CN(C)Cc2cccnc2)Oc2ncc(-c3ccc(C#N)cc3)cc2C1=O | 10.9% (inactive)
Cc1cccc(-c2ccc([C@H]3[C@@H](CO)N4CCCCN(S(=O)(=O)c5ccccc5F)C[C@@H]34)cc2)c1 | -8.63% (inactive)
O=C1N[C@H](Cc2ccccc2)COCc2cnnn2CC[C@@H]1Cc1ccc(-c2ccccc2)cc1 | 10.4% (inactive)
O=C(C1CCOCC1)N1C[C@H]2[C@@H](c3ccccc31)[C@H](CO)N2C(=O)Cc1ccccn1 | -3.22% (inactive)
C[C@H]1CC=CC[C@H](c2ccc(F)cc2)NC(=O)[C@@H](Cc2ccccc2)N(C)C(=O)c2ccccc2O1 (mixture of isomers) | -32.9% (inactive)

SMILES | inhibition
COc1ccc(S(=O)(=O)Nc2ccc3c(c2)C(=O)N([C@H](C)CO)C[C@H](C)[C@@H](CN(C)C(=O)Nc2c(C)noc2C)OCCCC[C@H](C)O3)cc1 | -7.64% (inactive)
CCNC(=O)[C@@H]1[C@@H](CO)[C@@H]2Cn3c(cccc3=O)[C@H]1N2C(=O)Nc1cc(F)ccc1F | -43% (inactive)
COCc1cn(CC[C@@H]2CC[C@@H](NC(=O)Nc3c(C)noc3C)[C@@H](CO)O2)nn1 | 4.39% (inactive)
CC(=O)N1C[C@@H]2N[C@H](C1)C2c1ccc(-c2ccccc2)cc1 (stereo partly drawn) | -22.3% (inactive)
CC(C)(C)S(=O)N1Cc2cc(C(=O)NCc3ccc(Oc4ccccc4)cc3)nc(-c3cccc(-c4cccc(F)c4)c3)c2[C@@H]1CCO (stereo partly drawn) | 9.98% (inactive)
COc1ccc(-c2ccc([C@H]3[C@H](CO)N4C(=O)CN(Cc5ccccc5)C[C@@H]34)cc2)cc1 | -9.55% (inactive)
COc1ccccc1NC(=O)N1CCCCN2[C@@H](CO)[C@H](c3ccc(-c4cccc(C#N)c4)cc3)[C@@H]2C1 | 75% (active)
C[C@@H]1CN([C@H](C)CO)C(=O)c2ccccc2-c2ccccc2CO[C@@H]1CN(C)C(=O)Nc1cccc(C(F)(F)F)c1 | 14.3% (inactive)
O=S(=O)(c1ccccc1)N1CCCCN2[C@H](CO)[C@H](c3ccc(C#CC4CCCC4)cc3)[C@H]2C1 | -84.2% (inactive)
C[C@H](CO)N1C[C@H](C)[C@H](CN(C)Cc2ccccc2C(F)(F)F)OCc2ccccc2-c2ccccc2C1=O | 26.5% (inactive)
CN(C)CC(=O)N1CC2(C1)[C@H](c1ccccc1)[C@H](CO)N2S(C)(=O)=O | -45.5% (inactive)
C[C@H]1CN([C@@H](C)CO)C(=O)c2ccccc2-c2ccccc2CO[C@H]1CN(C)Cc1ccccc1C(F)(F)F | 12.5% (inactive)
O=C(C[C@@H]1CC[C@@H]2[C@H](COC[C@H](O)CN2C(=O)c2ccc(F)cc2)O1)N1CCCCC1 | 4.67% (inactive)
C[C@H]1CN([C@@H](C)CO)C(=O)c2c(c3ccccc3n2C)-c2ccccc2CO[C@@H]1CN(C)S(=O)(=O)c1ccc([N+](=O)[O-])cc1 | 23.9% (inactive)
C[C@@H]1CN([C@H](C)CO)C(=O)c2ccccc2-c2ccccc2CO[C@H]1CN(C)C(=O)[C@@H]1CCCN1C | 3.47% (inactive)
C[C@H](CO)N1C[C@H](C)[C@@H](CN(C)Cc2cccc(C(F)(F)F)c2)OCc2cnnn2CCCC1=O | -35.1% (inactive)
CN1C(=O)c2cc(NS(=O)(=O)c3ccccc3F)ccc2OC[C@@H]2O[C@@H](CC(=O)NC3Cc4ccccc4C3)CC[C@@H]21 | 108% (active)
COc1ccccc1S(=O)(=O)N1CC[C@@H]2[C@@H](CO)N(C)c3ccc(-c4cccc(C#N)c4)cc3[C@@H]21 | 32% (inactive)
CCC(=O)N1C[C@@H](C)[C@@H](OC)CN(C)C(=O)c2cc(NC(=O)Nc3ccc(Cl)cc3)ccc2OC[C@H]1C | -27.4% (inactive)
CC(C)[C@@H]1CC=CC[C@H](C)Oc2ccccc2C(=O)N(C)[C@@H](Cc2ccccc2)C(=O)N1 (mixture of isomers) | 15.6% (inactive)
CC(=O)N1[C@H](CO)[C@H](c2ccccc2)[C@@H]1CN(C(=O)c1ccccc1F)C(C)C | 13% (inactive)
C[C@H](CO)N1C[C@H](C)[C@@H](CN(C)C(=O)c2cc(-c3ccccc3)on2)OCc2cnnn2CCCC1=O | -12.2% (inactive)
CNC[C@@H]1Oc2c(NC(=O)Nc3cccc4ccccc34)cccc2C(=O)N([C@@H](C)CO)C[C@H]1C | 17% (inactive)

SMILES | inhibition
CO[C@@H](CN(C)S(=O)(=O)c1ccc(C)cc1)[C@H](C)CN([C@H](C)CO)S(=O)(=O)c1cccc(Cl)c1 | 93.3% (active)
COCCNC(=O)c1cc2c(c(-c3cccc(C4=CCCCC4)c3)n1)[C@@H](CCO)N([S@](=O)C(C)(C)C)C2 | -10.8% (inactive)
COc1ccc2c3c(n(C)c2c1)[C@@H](CO)N(Cc1ccncc1)CC31CN(C(=O)C2CCCCC2)C1 | 2.18% (inactive)
CS(=O)(=O)N1[C@@H](CO)[C@@H](c2ccccc2)C12CN(Cc1cc(F)ccc1F)C2 | 2.97% (inactive)
COc1ccc(S(=O)(=O)N(C)C[C@@H]2Oc3c(NC(=O)c4nc5ccccc5s4)cccc3C(=O)N([C@@H](C)CO)C[C@@H]2C)cc1 | 34.9% (inactive)
C/C=C/c1cccc(-c2nc(C(=O)N3CCCCC3)cc3c2[C@@H](CCO)N(C(=O)NC(C)C)C3)c1 | -19.7% (inactive)
O=C(CN1CCOCC1)N1CC(=O)N2[C@H](C1)[C@@H](c1ccc(-c3cccc(F)c3)cc1)[C@@H]2CO | 10.6% (inactive)
C[C@H](CO)N1C[C@H](C)[C@@H](CN(C)Cc2ccc(Oc3ccccc3)cc2)OCc2ccccc2-c2ccccc2C1=O | -10.6% (inactive)
COc1ccc(S(=O)(=O)Nc2ccc3c(c2)C(=O)N([C@@H](C)CO)C[C@H](C)[C@@H](CN(C)S(=O)(=O)c2ccc(Cl)cc2)OCCCC[C@@H](C)O3)cc1 | 50.6% (active)
N#C[C@H]1[C@@H](c2ccccc2)[C@H](CO)N1C(=O)c1cc(Cl)cc(Cl)c1 | 26.8% (inactive)
C[C@H]1CN([C@@H](C)CO)C(=O)c2ccccc2-c2ccccc2CO[C@H]1CN(C)Cc1cccc2c1OCCCO2 | 24% (inactive)
COc1ccc(NC(=O)N2CCCCN3[C@H](C2)[C@@H](c2ccc(-c4ccccc4F)cc2)[C@@H]3CO)cc1 | -27.6% (inactive)
CCCNC(=O)N1[C@H](C#N)[C@H](c2ccc(C#Cc3cccc(F)c3)cc2)[C@H]1CO | 12.2% (inactive)
COc1ccc([C@@H]2C/C=C\C[C@@H](c3ccc4c(c3)OCO4)NC(=O)[C@H](c3ccccc3)CC(=O)N2)c(OC)c1 | 31% (inactive)
CN1CCN(C(=O)C[C@H]2CC[C@@H]3[C@@H](COc4ccc(NC(=O)C5CCOCC5)cc4C(=O)N3C)O2)CC1 | 27.7% (inactive)
COc1cccc(-c2ccc([C@@H]3[C@@H](C#N)N(C(=O)Cc4ccncc4)[C@@H]3CO)cc2)c1 | 50.4% (active)
Cn1cnc(S(=O)(=O)N[C@@H]2CC[C@H](CC(=O)NCC3CCCCC3)O[C@H]2CO)c1 | -20.2% (inactive)
C[C@@H]1CCCCO[C@@H](CN(C)CC2CCCCC2)[C@@H](C)CN([C@@H](C)CO)C(=O)c2cc(NS(C)(=O)=O)ccc2O1 | 2.58% (inactive)
C[C@@H]1CN([C@H](C)CO)C(=O)CCCn2nncc2CO[C@@H]1CN(C)Cc1cccc(C(F)(F)F)c1 | 61.3% (active)
C[C@@H]1CN([C@@H](C)CO)C(=O)c2ccccc2-c2ccccc2CO[C@@H]1CN(C)Cc1cccc2c1OCCCO2 | 14.7% (inactive)
C[C@H]1CN([C@@H](C)CO)C(=O)c2ccccc2-c2ccccc2CO[C@H]1CN(C)Cc1ccc2c(c1)OCCN2C | -29.2% (inactive)
O=C(c1ccccc1F)N1CC[C@H]2[C@H](CO)Nc3ccc(Br)cc3[C@H]21 | -3.54% (inactive)
